SRC3 inh: inhibits human SRC3 coactivator. 360,000 compounds, 0.17% hits. HEK293 GAL4-SRC3 luciferase reporter, luminescence. AID 588352. inhibition, % at 3.6 µM;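 active means inhibition above a per-campaign cutoff, the mean of all compounds plus 3 SD, cut at about 60% in these data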;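 further: 0% = DMSO-treated cells and 100% = gossypol-treated cells at 36 µM; higher means less SRC3-driven luciferase light from the GAL4 reporter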
SRC1 inh: inhibits human SRC1 coactivator; Q15788; HEK293 GAL4-SRC1 luciferase reporter, luminescence; inhibition, % at 3.6 µM; 360,000 compounds, 0.12% hits; AID 588354;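 active means inhibition above the campaign mean plus 3 SD, with each screening campaign given its own cutoff, cut at about 60% in these data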;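 further: 0% = DMSO treated cells and 100% = gossypol at 36 µM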
LRH-1 inv ag: suppresses constitutive activity of human LRH-1; O00482; HEK293T StAR-luciferase reporter, LRH-1 transfected, 24 h; inhibition, % at 3.6 µM; 360,000 compounds, 0.13% hits;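 active means inhibition above the mean inhibition of all tested compounds plus 3 SD, cut at about 73% in these data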;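 further: 0% = DMSO wells and 100% = reporter-only cells lacking LRH-1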
NCOA2 inhibitor: inhibits human steroid receptor coactivator 2; Q15596; HEK293 GAL4-SRC2 luciferase reporter, luminescence; inhibition, % at 9 µM; 370,000 compounds, 0.17% hits;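 active means inhibition above the mean inhibition of all tested compounds plus 3 SD, set per campaign, cut at about 52% in these data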;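 further: 0% = DMSO treated cells and 100% = cells given Gossypol at 36 µM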
COUP-TFII inh: blocks human COUP-TFII nuclear receptor | HEK293T NGFI-A luciferase reporter, luminescence | inhibition, % at 8.6 µM | 370,000 compounds, 0.7% hits;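 active means inhibition above a per-plate cutoff, mean inhibition of test wells between control levels plus 3 SD, cut at about 38% in these data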;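 further: cells cotransfected with COUP-TFII expression vector driving the NGFI-A reporter; 0% = median of COUP-TF2 test wells and 100% = reporter-only cells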
Target sequence (P24468 whole entry, looked up): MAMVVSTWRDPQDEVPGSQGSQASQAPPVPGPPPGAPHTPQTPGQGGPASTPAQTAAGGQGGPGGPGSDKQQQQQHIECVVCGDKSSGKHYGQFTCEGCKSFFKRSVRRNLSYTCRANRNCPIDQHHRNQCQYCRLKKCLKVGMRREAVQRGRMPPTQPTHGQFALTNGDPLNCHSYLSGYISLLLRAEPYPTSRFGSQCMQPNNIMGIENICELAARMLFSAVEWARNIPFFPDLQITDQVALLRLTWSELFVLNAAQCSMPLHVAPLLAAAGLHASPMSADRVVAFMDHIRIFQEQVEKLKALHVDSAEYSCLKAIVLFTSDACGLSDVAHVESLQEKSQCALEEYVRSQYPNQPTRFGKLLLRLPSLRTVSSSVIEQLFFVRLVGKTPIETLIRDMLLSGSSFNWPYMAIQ
VP16 Luc counter: inhibits VP16 reporter, flagging COUP-TFII antagonist hits. inhibition, % at 8.5 µM. HEK293 Gal4-VP16 luciferase reporter, luminescence. AID 687007. 2,500 compounds, 25% hits. shares compounds with COUP-TFII inh; in the data active means inhibition above about 13%
COUP-TFII conf: COUP-TFII (NR2F2) inhibition, confirmation assay. inhibition, % at 8.5 µM. AID 687008. shares compounds with COUP-TFII inh. HEK293 NGFI-A luciferase reporter, luminescence. 2,500 compounds, 45% hits;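 active means mean inhibition over three repeats above a set limit taken from the earlier primary screen, cut at about 38% in these data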;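 further: 100% = cells given the luciferase reporter alone without the COUP-TF2 vector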
* hit, by the source's call; / = no result shown. Shown are actives, neighbours in structure and some others; about 0.84% of the full set was active somewhere.

SMILES	SRC3 inh	SRC1 inh	LRH-1 inv ag	NCOA2 inhibitor	COUP-TFII inh	others
N=c1c2c(n(Cc3ccc(Cl)cc3Cl)c3c1CCC3)CCCC2	43	49	82*	/	/
N#Cc1ccc2nc(-c3ccc(CN4CCC(n5c(=O)[nH]c6cc(Cl)ccc65)CC4)cc3)c(-c3ccccc3)nc2c1	/	/	/	-11	-7
Cc1[nH]nc2ccc(-c3cncc(OC[C@@H](N)Cc4c[nH]c5ccccc45)c3)cc12	94*	94*	99*	/	/
CN1C(=O)[C@@]23C[C@]4(c5c[nH]c6ccccc56)c5ccccc5N(S(=O)(=O)c5ccccc5)[C@@H]4N2C(=O)[C@@H]1SS3	/	/	/	/	107*	VP16 Luc counter=88*;COUP-TFII conf=90*
Cc1ccsc1C(=O)C1CCCN(Cc2ccc(-n3cccn3)cc2)C1 (stereo unspecified)	14	2	-4	24	23
COc1cc2c(cc1OC)[C@@H]1C(=O)c3ccc4c(c3O[C@@H]1CO2)C[C@H](C(C)C)O4	20	10	45	24	67*	VP16 Luc counter=3;COUP-TFII conf=63*
CCC(=NCCc1c[nH]c2ccccc12)c1c(O)n(C)c(=O)n(C)c1=O	10	14	18	12	47*	VP16 Luc counter=-1;COUP-TFII conf=20
Cn1c(O)c(C=NCCCCCCCCCCC(=O)O)c(=O)n(C)c1=O	5	7	-5	16	-5
COC(=O)C1=C(c2ccc(-c3ccccc3)c(F)c2)C[C@@H]2CC[C@H]1N2C(=O)NCCNC(C)=O	12	-9	0	7	-10
CN=C1CN=C(c2ccc[nH]2)c2cc(Cl)ccc2N1	/	/	/	/	-8
O=C(NCCN1CCC2(CC1)C(=O)NCN2c1ccccc1)c1cc(C(F)(F)F)ccc1C(F)(F)F	/	/	/	-5	-4
CC(=O)OC(C)(C)/C=C/C(=O)C(C)(O)C1C(O)CC2(C)C3CC=C4C(CC(O)C(=O)C4(C)C)C3(C)C(=O)CC12C (stereo unspecified)	16	-3	47	62*	-5
COc1ccc(-[n+]2c(-c3ccccc3)cc(-c3ccccc3)cc2-c2ccccc2)cc1	/	/	/	21	57*	VP16 Luc counter=20*;COUP-TFII conf=60*
CCOC(=O)CNC(=O)N1Cc2cc(-c3ccc(OC)cc3)ccc2-n2nncc2C1	19	10	-13	14	-16
c1ccc(P(c2ccccn2)c2ccccn2)cc1	7	-8	6	-10	-20
COC(=O)C1(N(C)c2ccccc2)CCN(Cc2ccccc2)CC1	/	/	/	-5	12
CC(C)[C@H]1C(=O)O[C@H](C(C)C)C(=O)N(C)[C@@H](C(C)C)C(=O)O[C@H](C(C)C)C(=O)N(C)[C@@H](C(C)C)C(=O)O[C@H](C(C)C)C(=O)N1C	70*	37	-15	/	/
O=S(=O)(c1cc(Cl)cc(Cl)c1)N1Cc2cc(N3CCOCC3)ccc2-n2nncc2C1	12	-22	16	-27	-21
Cc1cccc2nc(-c3ccccc3)c(-c3ccc(CN4CCC(n5c(=O)[nH]c6cc(Cl)ccc65)CC4)cc3)nc12	/	/	/	7	2
Oc1ccc(-[n+]2c(-c3ccccc3)cc(-c3ccccc3)cc2-c2ccccc2)cc1	-48	17	34	37	62*	VP16 Luc counter=8;COUP-TFII conf=51*
CC(C)C(CN1CCC(C)(c2cccc(O)c2)[C@@H](C)C1)NC(=O)C1Cc2ccc(O)cc2CN1 (stereo partly specified)	/	/	/	8	-12
Cc1cccc(C)c1-n1nnnc1C(CCc1ccccc1)N1CCC(n2c(=O)[nH]c3ccccc32)CC1 (stereo unspecified)	84*	32	-9	-5	-22
O=C(c1ccc(Cl)cc1)C1CCCN(Cc2cccc3cccnc23)C1 (stereo unspecified)	30	6	15	24	9
C[C@@H]1C[C@@H]([C@H](O)CC2CC(=O)NC(=O)C2)C(=O)[C@@H](C)C1	93*	93*	103*	70*	87*	VP16 Luc counter=-2;COUP-TFII conf=67*
Cc1nccc2c1[nH]c1ccc(Br)cc12	29	17	-1	15	-2
SMILES	SRC3 inh	SRC1 inh	LRH-1 inv ag	NCOA2 inhibitor	COUP-TFII inh	others
COc1cc2c(cc1OC)[C@H]1C(=O)c3ccc4c(c3O[C@H]1CO2)C[C@@H](C(C)(C)O)O4	-5	3	10	11	6
CCC1(OC(=O)CN)C(=O)OCc2c1cc1n(c2=O)Cc2cc3ccccc3nc2-1 (stereo unspecified)	69*	27	87*	/	/
O=C(NCCN1CCC2(CC1)C(=O)NCN2c1ccccc1)C(c1ccccc1)c1ccccc1	/	/	/	5	12
CC(=O)c1c(C)n(Cc2ccccc2)c2ccc(O)cc12	28	17	1	17	9
COC(=O)C1=C(c2ccc(-c3ccccc3)c(F)c2)C[C@@H]2CC[C@H]1N2C(=O)NCCOc1ccc(OC)cc1	9	12	-1	26	40*	VP16 Luc counter=2;COUP-TFII conf=6
O=C(c1ccc(C(F)(F)F)cc1)C1CCCN(Cc2ccncc2)C1 (stereo unspecified)	20	-6	21	22	46*	VP16 Luc counter=7;COUP-TFII conf=18
COc1cc2c(cc1OC)C1C(=O)c3ccc4c(c3OC1CO2)CC(C(C)C)O4 (stereo unspecified)	20	31	45	24	73*	VP16 Luc counter=-1;COUP-TFII conf=69*
COC(=O)C(O)(c1ccc(NC(=S)NC(=O)c2ccc(Cl)cc2Cl)c(C)c1)C(F)(F)F (stereo unspecified)	24	13	20	20	23
C=C1C(=O)O[C@@H]2C[C@@H](C)[C@@H]3C=CC(=O)[C@@]3(C)[C@@H](O)[C@H]12	61	37	87*	85*	97*	VP16 Luc counter=84*;COUP-TFII conf=99*
CN(Cc1cccc(-c2cccnc2)c1)C(=O)Oc1ccc([N+](=O)[O-])cc1	/	/	41	52	51*	VP16 Luc counter=9;COUP-TFII conf=31
Cc1cc(N2CCNC[C@@H]2C)ccc1N1CC[C@@H](O)C1	/	/	/	-12	1
O=C(c1ccc(C(F)(F)F)cc1)C1CCCN(Cc2ccc(CO)o2)C1 (stereo unspecified)	14	2	20	14	-9
Clc1ccccc1CN1CCN(c2cccc3[nH]ccc23)CC1	2	-7	-4	/	/
CC(=O)c1c(C)n(C2CCCCC2)c2ccc(O)cc12	69*	73*	38	25	51*	VP16 Luc counter=17*;COUP-TFII conf=20
C=CCn1c(O)c(C(CC)=NCc2ccco2)c(=O)[nH]c1=O	6	2	5	-14	-28
CCN1/C(=C\C=C\C2=[N+](CC)c3ccccc3C2(C)C)C(C)(C)c2ccccc21	81*	75*	91*	/	/
Cc1ccccc1NC(=NCCCN1CC1)Nc1ccccc1C	-28	-38	-8	-23	21
CC(O)C1C=CC=CC(=O)OC2CC3OC4C5OC5(C)CCC4(COC(=O)C4OC4(C)C(O)CO1)C2(C)C31CO1 (stereo unspecified)	94*	95*	99*	74*	91*

Source: PubChem (The Scripps Research Institute Molecular Screening Center)
